Reference: PubChem BioAssay (NCI)
This is part of a sample that, as a whole, favours compounds with a hit. Of some 79,000 tested, about 15% had one in any assay. Active and inactive are the calls of the source. No stated cut-off is given here; in the data, active means growth inhibition above about 70%; inactive means the rest.

How the values were obtained:
[1] = NCI Yeast Anticancer Drug Screen. Data for the wt1 strain (AID 149);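 further: 0% = growth of vehicle-treated wt1 cultures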; conditions: S. cerevisiae wt1 strain (SPY 50644) growth inhibition, active compounds read high
In short: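 wt1 strain grown with compound or vehicle; inhibition taken from the growth difference.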

[2] = NCI Yeast Anticancer Drug Screen. Data for the rad50EPP+ strain (AID 151);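 further: 0% = growth of vehicle-treated control cultures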; conditions: S. cerevisiae rad50 mutant strain, active compounds read high
In short: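 Strain rad50EPP+; compound exposure; % growth inhibition vs vehicle.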

[3] = NCI Yeast Anticancer Drug Screen. Data for the mgt1 strain (AID 153); conditions: S. cerevisiae mgt1 mutant growth inhibition, active compounds read high
In short: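 Read-out: yeast growth inhibition vs vehicle control. Strain mgt1, drawn from a panel altered in DNA damage repair or cell cycle control.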

[4] = NCI Yeast Anticancer Drug Screen. Data for the rad50 strain (AID 155);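 further: 0% = growth of vehicle-only cultures of the same strain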; conditions: S. cerevisiae rad50 strain growth inhibition, active compounds read high
In short: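 DNA repair mutant yeast, compound exposure, growth read-out; inhibition is taken relative to vehicle.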

[5] = NCI Yeast Anticancer Drug Screen. Data for the mec2-1 strain (AID 157); conditions: S. cerevisiae mec2-1 strain, active compounds read high
In short: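 Cells of the genetically defined mec2-1 yeast strain are incubated with test compound. Inhibition of growth is calculated against vehicle-treated controls.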

[6] = NCI Yeast Anticancer Drug Screen. Data for the rad14 strain (AID 159);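 further: 0% = growth of vehicle-treated control cultures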; conditions: S. cerevisiae rad14 strain growth inhibition, active compounds read high
In short: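 DNA repair-defective yeast, compound-exposed; % growth inhibition derived by comparison with vehicle-treated controls.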

[7] = NCI Yeast Anticancer Drug Screen. Data for the sgs1 mgt1 strain (AID 161);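 further: 0% = growth of cultures given vehicle only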; conditions: S. cerevisiae sgs1 mgt1 strain, active compounds read high
In short: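 Genetically altered yeast, compound exposure, growth inhibition relative to vehicle.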

[8] = NCI Yeast Anticancer Drug Screen. Data for the CLN2oe strain (AID 163);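 further: 0% = growth of vehicle-only control cultures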; conditions: S. cerevisiae CLN2oe strain, active compounds read high
In short: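 Strain altered in cell-cycle control, incubated with compound; growth compared to solvent-treated controls.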

[9] = NCI Yeast Anticancer Drug Screen. Data for the cln2 rad14 strain (AID 165);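 further: 0% = growth equal to vehicle treated cultures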; conditions: S. cerevisiae cln2 rad14 strain, active compounds read high
In short: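 The screen exposed genetically defined yeast (cln2 rad14) to test compounds and scored growth inhibition relative to vehicle-treated controls.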

[10] = NCI Yeast Anticancer Drug Screen. Data for the bub3 strain (AID 167); conditions: S. cerevisiae bub3 mutant strain, active compounds read high
In short: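 In this screen, a yeast mutant lacking normal mitotic checkpoint function is challenged with compound. Relative growth versus vehicle gives the inhibition value.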

[11] = NCI Yeast Anticancer Drug Screen. Data for the wt2 strain (AID 169);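 further: 0% = growth of vehicle-treated yeast cultures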; conditions: S. cerevisiae wt2 strain growth inhibition, active compounds read high
In short: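 Steps: yeast strain treated with compound; growth recorded; inhibition calculated relative to cultures given vehicle alone.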

[12] = NCI Yeast Anticancer Drug Screen. Data for the mlh1 strain (AID 171);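 further: 0% = growth of vehicle-treated control cultures of the same strain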; conditions: S. cerevisiae mlh1 strain growth inhibition, active compounds read high
In short: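 Yeast screen: mutant strain plus compound, growth scored against vehicle control wells.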

[13] = NCI Yeast Anticancer Drug Screen. Data for the sgs1 strain (AID 173);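 further: 0% = growth of vehicle-only control cultures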; conditions: S. cerevisiae sgs1 mutant, active compounds read high
In short: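 Inhibition of yeast growth served as the measure. The mutant strain was treated with each compound, and growth was normalised to cultures receiving vehicle alone.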

[14] = NCI Yeast Anticancer Drug Screen. Data for the mlh1 rad18 strain (AID 175); conditions: S. cerevisiae mlh1 rad18 strain growth inhibition, active compounds read high
In short: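 Compound-treated yeast growth, normalised to vehicle controls. Strain bears defined DNA repair mutations.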

[15] = NCI Yeast Anticancer Drug Screen. Data for the rad18 strain (AID 177); conditions: S. cerevisiae rad18 mutant growth inhibition, active compounds read high
In short: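 Inhibition values reflect reduced yeast growth compared with vehicle-treated controls, using a strain engineered with a DNA damage repair defect.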

[16] = NCI Yeast Anticancer Drug Screen. Data for the rad52 strain (AID 147);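 further: 0% = growth of vehicle-treated control cultures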; conditions: S. cerevisiae rad52 mutant growth inhibition, active compounds read high
In short: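 Genetically altered yeast (DNA damage repair defect) treated with compound; inhibition calculated relative to vehicle.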

[17] = at 5.0 µM (retest, dose inferred, filed as 0.5)
[18] = at 50.0 µM (retest, dose inferred, filed as 5.0)

Measured: growth inhibition

CN(C)CCn1c2ccccc2c2nc3cc4ccccc4cc3nc21
active: [1]; at 33.0 µM 78% | [1]; at 100.0 µM 98% | [2]; at 11.0 µM 88% | [2]; at 33.0 µM 94% | [2]; at 100.0 µM 97% | [3]; at 100.0 µM 98% | [4]; at 11.0 µM 85% | [4]; at 33.0 µM 95% | [4]; [18] 95% | [4]; at 50.0 µM 89% | [4]; at 100.0 µM 98% | [5]; at 33.0 µM 70% | [5]; [18] 99% | [5]; at 50.0 µM 86.6% | [5]; at 100.0 µM 98% | [6]; at 33.0 µM 80% | [6]; at 100.0 µM 99% | [7]; [18] 91% | [7]; at 50.0 µM 88% | [8]; at 100.0 µM 98% | [9]; [18] 94% | [9]; at 50.0 µM 84.3% | [10]; at 33.0 µM 72% | [10]; [18] 95% | [10]; at 50.0 µM 87.6% | [10]; at 100.0 µM 98% | [11]; at 33.0 µM 77% | [11]; at 100.0 µM 98% | [12]; at 33.0 µM 80% | [12]; at 100.0 µM 98% | [13]; at 33.0 µM 85% | [13]; at 100.0 µM 98% | [14]; [18] 98% | [14]; at 50.0 µM 71.2% | [15]; at 33.0 µM 87% | [15]; at 100.0 µM 98%
inactive: [1]; at 1.2 µM 15% | [1]; at 3.7 µM 23% | [1]; at 11.0 µM 28% | [2]; at 1.2 µM 0% | [2]; at 3.7 µM 38% | [3]; at 1.2 µM -2% | [3]; at 3.7 µM 4% | [3]; at 11.0 µM 14% | [3]; at 33.0 µM 69% | [4]; at 1.2 µM 12% | [4]; at 3.7 µM 34% | [4]; [17] 48% | [5]; at 1.2 µM -18% | [5]; at 3.7 µM -10% | [5]; [17] 26% | [5]; at 11.0 µM 14% | [6]; at 1.2 µM -4% | [6]; at 3.7 µM 7% | [6]; at 11.0 µM 28% | [7]; [17] 10% | [8]; at 1.2 µM 0% | [8]; at 3.7 µM 3% | [8]; at 11.0 µM 21% | [8]; at 33.0 µM 57% | [9]; [17] 30% | [10]; at 1.2 µM -13% | [10]; at 3.7 µM 10% | [10]; [17] 13% | [10]; at 11.0 µM 3% | [11]; at 1.2 µM 18% | [11]; at 3.7 µM 15% | [11]; at 11.0 µM 27% | [12]; at 1.2 µM 2% | [12]; at 3.7 µM 9% | [12]; at 11.0 µM 33% | [13]; at 1.2 µM -2% | [13]; at 3.7 µM 5% | [13]; at 11.0 µM 25% | [14]; [17] 34% | [15]; at 1.2 µM -11% | [15]; at 3.7 µM -10% | [15]; at 11.0 µM 11%

Clc1ccc(C(c2ccc(Cl)cc2)N2CCNCC2)cc1
active: [16]; at 100.0 µM 98% | [1]; at 100.0 µM 98% | [4]; [18] 95% | [4]; at 50.0 µM 92% | [4]; at 100.0 µM 97% | [5]; [17] 70% | [5]; [18] 96% | [5]; at 50.0 µM 93% | [5]; at 100.0 µM 98% | [6]; at 33.0 µM 71% | [6]; at 100.0 µM 98% | [7]; [18] 98% | [8]; at 100.0 µM 92% | [9]; [18] 88% | [10]; at 33.0 µM 71% | [10]; [18] 96% | [10]; at 100.0 µM 94% | [11]; at 100.0 µM 99% | [12]; at 100.0 µM 98% | [13]; at 100.0 µM 98% | [15]; at 100.0 µM 98%
inactive: [16]; at 1.2 µM 2% | [16]; at 3.7 µM -3% | [16]; at 11.0 µM -1% | [16]; at 33.0 µM 46% | [1]; at 1.2 µM 5% | [1]; at 3.7 µM 6% | [1]; at 11.0 µM 3% | [1]; at 33.0 µM 29% | [2]; at 1.2 µM 1% | [2]; at 3.7 µM 5% | [2]; at 11.0 µM 5% | [2]; at 33.0 µM 3% | [2]; at 100.0 µM -1% | [4]; at 1.2 µM -3% | [4]; at 3.7 µM -1% | [4]; [17] 38% | [4]; at 11.0 µM 6% | [4]; at 33.0 µM 67% | [5]; at 1.2 µM -19% | [5]; at 3.7 µM -19% | [5]; at 11.0 µM -10% | [5]; at 33.0 µM 49% | [6]; at 1.2 µM -36% | [6]; at 3.7 µM -30% | [6]; at 11.0 µM -41% | [7]; [17] -35% | [8]; at 1.2 µM -1% | [8]; at 3.7 µM -2% | [8]; at 11.0 µM 1% | [8]; at 33.0 µM 18% | [9]; [17] 61% | [10]; at 1.2 µM 1% | [10]; at 3.7 µM 3% | [10]; [17] 12% | [10]; at 11.0 µM 12% | [11]; at 1.2 µM -3% | [11]; at 3.7 µM -2% | [11]; at 11.0 µM -81% | [11]; at 33.0 µM 46% | [12]; at 1.2 µM -35% | [12]; at 3.7 µM -34% | [12]; at 11.0 µM -34% | [12]; at 33.0 µM 49% | [13]; at 1.2 µM -26% | [13]; at 3.7 µM -33% | [13]; at 11.0 µM -34% | [13]; at 33.0 µM 41% | [15]; at 1.2 µM 3% | [15]; at 3.7 µM -7% | [15]; at 11.0 µM 4% | [15]; at 33.0 µM 65%

CN(C)/N=N/c1nc[nH]c1C(N)=O
active: [16]; at 100.0 µM 95% | [1]; at 100.0 µM 88% | [4]; at 100.0 µM 97% | [5]; at 100.0 µM 98% | [6]; at 100.0 µM 98% | [8]; at 100.0 µM 99% | [10]; at 100.0 µM 96% | [11]; at 100.0 µM 98% | [12]; at 100.0 µM 97% | [13]; at 100.0 µM 98% | [15]; at 100.0 µM 98%
inactive: [16]; at 1.2 µM -2% | [16]; at 3.7 µM 1% | [16]; at 11.0 µM 8% | [16]; at 33.0 µM 31% | [1]; at 1.2 µM 0% | [1]; at 3.7 µM -1% | [1]; at 11.0 µM -3% | [1]; at 33.0 µM -1% | [2]; at 1.2 µM -3% | [2]; at 3.7 µM -2% | [2]; at 11.0 µM 0% | [2]; at 33.0 µM 8% | [2]; at 100.0 µM 32% | [4]; at 1.2 µM -2% | [4]; at 3.7 µM 0% | [4]; at 11.0 µM 7% | [4]; at 33.0 µM 20% | [5]; at 1.2 µM 0% | [5]; at 3.7 µM 0% | [5]; at 11.0 µM 1% | [5]; at 33.0 µM 5% | [6]; at 1.2 µM -2% | [6]; at 3.7 µM -2% | [6]; at 11.0 µM 0% | [6]; at 33.0 µM -1% | [8]; at 1.2 µM 1% | [8]; at 3.7 µM 2% | [8]; at 11.0 µM 0% | [8]; at 33.0 µM 0% | [10]; at 1.2 µM 2% | [10]; at 3.7 µM 1% | [10]; at 11.0 µM -2% | [10]; at 33.0 µM 46% | [11]; at 1.2 µM -5% | [11]; at 3.7 µM -1% | [11]; at 11.0 µM -2% | [11]; at 33.0 µM -2% | [12]; at 1.2 µM -2% | [12]; at 3.7 µM -2% | [12]; at 11.0 µM 0% | [12]; at 33.0 µM 0% | [13]; at 1.2 µM -1% | [13]; at 3.7 µM -2% | [13]; at 11.0 µM 1% | [13]; at 33.0 µM 6% | [15]; at 1.2 µM -3% | [15]; at 3.7 µM 0% | [15]; at 11.0 µM 8% | [15]; at 33.0 µM 42%
